Potency, outcome and activity change, positive = activation data for 7 compounds are collected here from PubChem BioAssay (Tox21).

Experiment [1] can be described thus: qHTS assay to identify small molecule antagonists of the estrogen related receptor (ERR) signaling pathway from Tox21 library - cell viability counter screen (AID 1224834). Note: nearly all actives have a fitted effect of over 30% in size. Note: potency is the fitted concentration of half-maximal effect. An outline of the steps: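 Viability readout (CellTiter-Fluor fluorescence, 30 min at 37 C) multiplexed with the ERR assay; cells treated 17.5 h at 37 C with compounds delivered in DMSO.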

Experiment [2] deals with Luciferin 4-monooxygenase (Photinus pyralis) (UniProt P08659). As to the kind of experiment: qHTS assay to identify small molecule inhibitors of firefly luciferase (AID 1224835). Note: nearly all actives have a fitted effect of over 25% in size. Note: potency is the fitted concentration of half-maximal effect. In a few lines: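 Quantitative HTS format; KM concentrations of both substrates. Purified P. pyralis FLuc activity quantified from luminescence images.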
Luciferin 4-monooxygenase (Photinus pyralis), sequence (P08659 whole entry, looked up): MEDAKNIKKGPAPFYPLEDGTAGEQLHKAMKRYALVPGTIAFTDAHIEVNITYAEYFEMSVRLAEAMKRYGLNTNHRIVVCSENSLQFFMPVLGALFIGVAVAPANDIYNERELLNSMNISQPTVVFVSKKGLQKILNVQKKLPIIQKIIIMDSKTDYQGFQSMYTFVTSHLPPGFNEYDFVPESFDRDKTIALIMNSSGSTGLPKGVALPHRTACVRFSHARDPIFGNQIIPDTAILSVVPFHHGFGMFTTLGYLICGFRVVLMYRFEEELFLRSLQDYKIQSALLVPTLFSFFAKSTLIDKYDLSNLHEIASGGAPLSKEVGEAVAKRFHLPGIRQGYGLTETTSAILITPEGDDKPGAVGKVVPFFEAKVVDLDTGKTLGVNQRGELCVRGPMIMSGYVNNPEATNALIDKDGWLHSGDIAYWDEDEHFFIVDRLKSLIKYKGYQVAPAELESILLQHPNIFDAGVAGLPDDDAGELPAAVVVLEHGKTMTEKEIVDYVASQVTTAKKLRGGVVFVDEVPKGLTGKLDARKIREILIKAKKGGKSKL
Experiment [3] is described as follows: qHTS assay to identify small molecule agonists of the constitutive androstane receptor (CAR) signaling pathway - cell viability counter screen (AID 1224836). Note: nearly all actives have a fitted effect of over 45% in size. In a few lines: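 Multiplexed viability check: HepG2-CYP2B6-hCAR cells, 15-point compound dosing, 0.75 uM PK11195 final, 23 h at 37 C, CellTiter-Fluor fluorescence.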
The nature of experiment [4]: qHTS assay to identify small molecule antagonists of the constitutive androstane receptor (CAR) signaling pathway - cell viability counter screen (AID 1224837). Note: nearly all actives have a fitted effect of over 45% in size. In a few lines: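 Fluorescence from CellTiter-Fluor served as the viability signal. Human hepatoma HepG2 cells stably bearing hCAR and CYP2B6-2.2kb received compound plus CITCO (50 nM final) for 23 hr.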
The target in experiment [5] is Nuclear receptor subfamily 1 group I member 3 (Homo sapiens) (UniProt Q14994). In words: qHTS assay to identify small molecule antagonists of the constitutive androstane receptor (CAR) signaling pathway (AID 1224838).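 Note: HepG2 cells stably expressing hCAR with CYP2B6 luciferase reporter stimulated by CITCO; nearly all actives have a fitted effect of over 40% in size.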 An outline of the steps: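 Quantitative HTS in double-stable HepG2-CYP2B6-hCAR cells. After 4 h plating, cells get compound (15 concentrations) and CITCO at 50 nM final, incubate 24 h at 37 C, then ONE-Glo luminescence is read.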
Nuclear receptor subfamily 1 group I member 3 (Homo sapiens), sequence (Q14994 whole entry, looked up): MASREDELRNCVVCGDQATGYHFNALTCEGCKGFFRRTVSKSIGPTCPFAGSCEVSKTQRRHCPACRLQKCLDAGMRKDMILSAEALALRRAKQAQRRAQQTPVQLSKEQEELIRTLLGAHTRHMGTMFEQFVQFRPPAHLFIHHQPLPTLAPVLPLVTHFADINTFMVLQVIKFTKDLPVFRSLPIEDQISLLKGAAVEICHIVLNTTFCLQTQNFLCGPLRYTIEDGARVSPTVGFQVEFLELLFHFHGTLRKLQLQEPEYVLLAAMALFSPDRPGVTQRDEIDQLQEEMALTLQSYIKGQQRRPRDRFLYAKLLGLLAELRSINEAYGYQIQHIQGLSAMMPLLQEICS

Experiment [6] has the same target. As to the kind of experiment: qHTS assay to identify small molecule agonists of the constitutive androstane receptor (CAR) signaling pathway (AID 1224839).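 Note: HepG2 cells stably carrying human CAR and a CYP2B6 luciferase reporter; nearly all actives have a fitted effect of over 15% in size.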 An outline of the steps: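 Using human hepatoma HepG2 cells engineered with hCAR and a CYP2B6-2.2kb reporter, 15-concentration compound series were incubated 24 h alongside PK11195 at 0.75 uM final, with luminescence quantified afterwards.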

A short description of experiment [7]: qHTS assay to identify small molecule antagonists of the estrogen related receptor signaling pathway with the pleiotropic PPARgamma coactivator (PGC) from Tox21 10K library - cell viability counter screen (AID 1224840; active = well fitted cell-killing curve with a large enough effect in the repeat runs, not every such curve was filed as active; note: nearly all actives have a fitted effect of over 40% in size). An outline of the steps: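 Compounds in DMSO, alongside positive and negative controls, were pinned onto PGC/ERR cells (2,000 per well). Exposure lasted 17.5 hours at 37 C, followed by a 30-minute CellTiter-Fluor incubation and fluorescence reading.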

A short description of experiment [8]: qHTS assay to identify small molecule antagonists of the estrogen related receptor signaling pathway with the pleiotropic PPARgamma coactivator (PGC) from Tox21 10K library (AID 1224841; call rule not given here; note: actives are mostly falling curves and most rising ones were filed inactive; nearly all actives have a fitted effect of over 50% in size; note: potency is the fitted concentration of half-maximal effect). In a few lines: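 Compound exposure ran 18 hours at 37 C in PGC/ERR cells (2,000/well) that had first rested 6 hours in a 37 C/5% CO2 incubator. Luciferase activity was then detected with One-Glo after a 30-minute room-temperature step.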

The nature of experiment [9]: qHTS assay to identify small molecule agonists of the estrogen related receptor signaling pathway with the pleiotropic PPARgamma coactivator (PGC) from Tox21 10K library (AID 1224842). Note: nearly all actives have a fitted effect of over 15% in size. An outline of the steps: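 PGC/ERR reporter cells (NTP line) were seeded 2,000 per well, rested 6 h at 37 C/5% CO2, then pin-dosed with compounds in DMSO for 18 h at 37 C; luciferase read by One-Glo luminescence after 30 min at room temperature.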

For experiment [10], the target named is Thyrotropin receptor (Homo sapiens) (UniProt P16473). As to the kind of experiment: qHTS assay to identify small molecule agonists of the thyroid stimulating hormone receptor (TSHR) signaling pathway (AID 1224843; calls by dose curve; note: nearly all actives have a fitted effect of over 45% in size). In a few lines: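 TSHR-expressing HEK293 cells (800 per well) were exposed to compounds for 30 min at room temperature. cAMP was then detected by HTRF competition with cAMP-d2 and anti-cAMP cryptate, read after 1 h at room temperature. Fifteen concentrations, triplicate.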
Thyrotropin receptor (Homo sapiens), sequence (P16473 whole entry, looked up): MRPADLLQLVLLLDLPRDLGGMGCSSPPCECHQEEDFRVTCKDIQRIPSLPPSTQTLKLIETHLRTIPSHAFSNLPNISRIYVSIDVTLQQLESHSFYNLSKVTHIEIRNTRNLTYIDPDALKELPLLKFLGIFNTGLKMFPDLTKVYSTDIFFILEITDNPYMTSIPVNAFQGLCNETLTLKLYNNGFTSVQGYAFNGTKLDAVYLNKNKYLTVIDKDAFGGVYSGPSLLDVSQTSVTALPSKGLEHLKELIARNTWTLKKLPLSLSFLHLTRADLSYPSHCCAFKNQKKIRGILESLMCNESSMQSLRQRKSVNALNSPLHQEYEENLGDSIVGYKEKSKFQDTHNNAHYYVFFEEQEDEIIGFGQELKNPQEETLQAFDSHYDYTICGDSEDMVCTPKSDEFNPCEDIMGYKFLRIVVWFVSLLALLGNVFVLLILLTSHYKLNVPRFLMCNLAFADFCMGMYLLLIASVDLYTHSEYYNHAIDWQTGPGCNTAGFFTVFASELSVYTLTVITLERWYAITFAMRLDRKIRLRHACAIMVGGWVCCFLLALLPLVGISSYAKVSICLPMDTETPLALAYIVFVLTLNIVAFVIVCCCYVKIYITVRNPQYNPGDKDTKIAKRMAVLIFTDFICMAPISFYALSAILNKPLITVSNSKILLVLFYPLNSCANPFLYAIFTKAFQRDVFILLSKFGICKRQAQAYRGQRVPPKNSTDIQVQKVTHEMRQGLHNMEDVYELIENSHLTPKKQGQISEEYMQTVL

Experiment [11] is described as follows: qHTS assay to identify small molecule agonists of H2AX (AID 1224845; active = well fitted activation curve with a large enough effect in the signal ratio in the repeat runs, not every such curve was filed as active; the % refers to the signal ratio). In a few lines: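 Wild-type CHO-K1 cells plated overnight, then exposed 3 hr at 37C to compounds at 15 concentrations (0.76% DMSO). Lysed, then HTRF anti-pH2AX(S139)-cryptate/anti-H2AX-d2 detection after 24 hr at room temperature; emissions 665 and 620 nm.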
Experiment [12] can be described thus: qHTS assay to identify small molecule agonists of the hypoxia (HIF-1) signaling pathway (AID 1224846; active = well fitted activation curve with a large enough effect in the signal ratio in the repeat runs, not every such curve was filed as active; the % refers to the signal ratio). In a few lines: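 Measured by blue/green FRET after loading CCF4-AM: beta-lactamase expressed from a hypoxia response element in ME-180 cells. Test agents were delivered in DMSO and left 17 hrs; cells had been plated 5 hrs earlier in low-serum (0.5% dialyzed FBS) medium.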

The nature of experiment [13]: qHTS assay to identify small molecule agonists of H2AX - cell viability counter screen (AID 1224847; calls by dose curve; note: nearly all actives have a fitted effect of over 30% in size; note: potency is the fitted concentration of half-maximal effect). An outline of the steps: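 After overnight plating of 1000 CHO-K1 cells per well, a 15-concentration compound series was applied for 3 hr at 37C. Luminescence from CellTiter-Glo, read following 30 min at room temperature, reflected cell viability.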
The nature of experiment [14]: qHTS assay to identify small molecule antagonists of the estrogen related receptor (ERR) signaling pathway from Tox21 library (AID 1224848). Note: nearly all actives have a fitted effect of over 50% in size. Note: potency is the fitted concentration of half-maximal effect. An outline of the steps: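 Cells: ERR line, 2,000/well; 6 h preincubation 37 C/5% CO2. Cpd in DMSO via pin tool; 18 h, 37 C. ONE-Glo, 30 min RT, luminescence.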
The nature of experiment [15]: qHTS assay to identify small molecule agonists of the estrogen related receptor (ERR) signaling pathway from Tox21 library (AID 1224849; calls by dose curve; note: nearly all actives have a fitted effect of over 15% in size). As to conditions: ERR reporter cell line, ONE-Glo luciferase, 18 h; at 92.4 µM (top of the series) unless noted. An outline of the steps:
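We plated ERR reporter cells, waited 6 h, added compounds in DMSO by pin tool and incubated them 18 h at 37 C. ONE-Glo was then added and luminescence read after 30 min.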

A short description of experiment [16]: qHTS RealTime-Glo MT Cell Viability Assay in HepG2 cells - 24 hour (AID 1224867). Note: nearly all actives have a fitted effect of over 50% in size. An outline of the steps:
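Cell number in HepG2 cultures estimated from NanoLuc luminescence generated by metabolic reduction of a prosubstrate by living cells. The homogeneous, nonlytic format allowed repeated reads at 0, 8, 16, 24, 32 and 40 h of compound exposure.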

Experiment [17] can be described thus: qHTS RealTime-Glo MT Cell Viability Assay in HEK293 cells - 32 hour (AID 1224868). Note: nearly all actives have a fitted effect of over 50% in size. Note: potency is the fitted concentration of half-maximal effect. In a few lines:
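Homogeneous bioluminescent viability format in HEK293 cells (600 cells/well). Following 5 h at 37 C/5% CO2, 23 nL compound was pintooled; the signal was measured repeatedly during 40 h incubation.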

The nature of experiment [18]: A CellTox Green Cytotoxicity Assay to monitor cytotoxicity in HEK293 cells - 0 hour (AID 1224869). Note: nearly all actives have a fitted effect of over 50% in size. An outline of the steps: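 Each value comes from one timepoint of a single continuous run in which HEK293 cells with CellTox Green were exposed to compound for up to 40 h at 37 C, dye fluorescence rising with cell death.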
Experiment [19] is described as follows: qHTS assay to identify small molecule agonists of the hypoxia (HIF-1) signaling pathway - cell viability counter screen (AID 1224844; calls by dose curve; note: nearly all actives have a fitted effect of over 50% in size). In a few lines: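 Luminescent ATP content (CellTiter-Glo, 30 min, room temperature) served as the viability measure in HRE-bla ME-180 cells exposed to compounds for 17 hrs in low-serum medium (0.5% dialyzed FBS).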
A short description of experiment [20]: qHTS RealTime-Glo MT Cell Viability Assay in HepG2 cells - 40 hour (AID 1224870). Note: nearly all actives have a fitted effect of over 50% in size. An outline of the steps: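 HepG2 cells mixed with RealTime-Glo MT reagents (NanoLuc plus cell-permeant prosubstrate) were seeded at 600 cells/well, incubated 5 h at 37 C/5% CO2, then pinned with compounds in DMSO; nonlytic luminescence tracked viability during 40 h treatment.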

Values without a mark were called inactive. Results filed as inconclusive are left out. The source made the active and inactive calls. Unless noted, calls come from the whole dose curve; as a rule, active = well fitted curve in the direction sought with a large enough effect in the repeat runs; inconclusive = weak or mixed curves; inactive = no such curve, though single readings can be large; an effect the other way counts as inactive or inconclusive.
% is set by controls: 0 for no effect and ±100 for the full control effect.

In the case of `C=C1C[C@@]23CC[C@H]4[C@@](C)(CCC[C@@]4(C)C(=O)O[C@@H]4O[C@H](CO)[C@@H](O)[C@H](O)[C@H]4O)[C@@H]2CC[C@]1(O[C@@H]1O[C@H](CO)[C@@H](O)[C@H](O[C@@H]2O[C@H](CO)[C@@H](O)[C@H](O)[C@H]2O)[C@H]1O[C@@H]1O[C@H](CO)[C@@H](O)[C@H](O)[C@H]1O)C3`, the Potency result in experiment [1], in experiment [2], in [3], in [4], in experiment [5] and in experiment [6] was “inactive” throughout. In addition, the Potency result in [7], in experiment [8], in experiment [9], in [10], in experiment [11] and in experiment [13] was “inactive” each time. Also, the Potency entry in experiment [14], in experiment [16], in experiment [17] and in experiment [18] was “inactive” each time. Besides, the compound was classed as inactive in experiment [12]. Further, the activity change, positive = activation in experiment [15] is 1.6%.
As for `N#[N+]c1ccc2c(S(=O)(=O)[O-])cccc2c1O`, the Potency entry in experiment [1], in experiment [3], in experiment [4], in [5], in experiment [6] and in experiment [7] was “inactive” each time. The Potency result in experiment [8], in experiment [9], in experiment [10], in experiment [19], in experiment [14] and in [16] was “inactive” throughout. Moreover, the Potency entry in experiment [17], in experiment [18] and in experiment [20] was “inactive” each time. Besides, in experiment [2], the Potency is 44.8 µM (active). The compound was called inactive in experiment [12]. Besides, the activity change, positive = activation in [15] was -0.985%.
In the case of `CC(C)(C)CC(=O)OCC(=O)[C@@]1(O)CC[C@H]2[C@@H]3CCC4=CC(=O)C=C[C@]4(C)[C@H]3[C@@H](O)C[C@@]21C`, the Potency in experiment [1] was 26.6 µM (active); in [8], 23.7 µM (active); in [13], 55.2 µM (active); in [14], 26.6 µM (active); in experiment [17], 19 µM (active). For the same compound, the Potency entry in [2], in experiment [3], in experiment [4], in [5], in experiment [6] and in experiment [7] was “inactive” throughout. In addition, the Potency entry in experiment [9], in [10], in experiment [11], in [16], in [18] and in experiment [20] was “inactive” each time. For the same compound, the call in experiment [12] was inactive. Further, in experiment [15], the activity change, positive = activation is -49.3% [at 42.5 µM].
Take `OC1(c2ccccc2)CCNCC1`: the Potency result in experiment [1], in experiment [2], in experiment [3], in [4], in experiment [5] and in [6] was “inactive” in each case. The Potency entry in experiment [7], in experiment [8], in experiment [9], in experiment [10], in [19] and in [13] was “inactive” throughout. The Potency result in experiment [14], in experiment [16], in [17], in [18] and in experiment [20] was “inactive” in each case. In addition, the compound was called inactive in [12]. Moreover, in experiment [15], the activity change, positive = activation is 5.89% [at 42.5 µM].
Take `CC(=O)OCC(=O)NCCCOc1cccc(CN2CCCCC2)c1`: the Potency entry in experiment [1], in experiment [2], in experiment [3], in [4], in [5] and in [6] was “inactive” each time. Also, the Potency entry in experiment [7], in experiment [8], in experiment [9], in [10], in experiment [19] and in [11] was “inactive” throughout. Moreover, the Potency entry in [14], in [16], in [17], in [18] and in experiment [20] was “inactive” each time. Besides, the compound was classed as inactive in experiment [12]. Also, in [15], the activity change, positive = activation was 4.2% [at 42.5 µM].
Take `CN1CCCN=C1COC(=O)C(O)(c1ccccc1)C1CCCCC1` (stereo not given): the Potency result in experiment [1], in experiment [2], in experiment [3], in experiment [4], in [5] and in experiment [6] was “inactive” each time. The Potency result in experiment [7], in experiment [8], in [9], in experiment [19], in experiment [14] and in experiment [16] was “inactive” each time. The Potency result in experiment [17], in [18] and in experiment [20] was “inactive” in each case. Besides, the activity change, positive = activation in experiment [15] was 6.85% [at 42.5 µM].
As to `C1C[C@@H]2[C@H]3CC[C@H](C3)[C@@H]2C1`, the Potency entry in experiment [1], in experiment [2], in [3], in experiment [4], in [5] and in experiment [6] was “inactive” in each case. Further, the Potency entry in experiment [7], in [10], in experiment [19], in experiment [11], in experiment [13] and in experiment [16] was “inactive” in each case. Further, the Potency result in experiment [17], in experiment [18] and in experiment [20] was “inactive” each time. In addition, in experiment [12], the outcome was inactive.
